The results in this text go back to PubChem BioAssay (NCATS).

Several values for one entry are separate records, joined by “and”; a condition that tells them apart may be missing. Identical values can stand only once. Records with an inconclusive call do not appear. A number with no mark means an inactive call. Activity calls are given as the source filed them. The call rests on the fitted dose curve; in most records, active means well fitted curve in the direction sought with a large enough effect; inconclusive means small, poorly fitted or top-dose-only effect, or another doubt; inactive means no such curve, though single readings can be large; an effect the other way counts as inactive or inconclusive.

Test [1] deals with Cellular tumor antigen p53 (Homo sapiens) (UniProt P04637). Description: Primary qHTS for small molecule compounds that upregulate eGFP-tagged delta133p53alpha (in N-terminal) cells. (AID 2060322). Further: nearly all actives have a fitted effect of over 75% in size.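 On activation: cells pre-induced with doxycycline then dosed without doxycycline; 0% = DMSO vehicle and 100% = reference activator.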 The note with it: NCI-H358 eGFP-delta133p53alpha fluorescence, 24 h; activation: hits give high values. The method, boiled down:
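NCI-H358 cells pre-induced 24 h with 10 ng/ml doxycycline for eGFP-delta133p53alpha, plated dox-free and exposed 24 h at 37C to titrated compounds. Fixed, Hoechst-stained; gated GFP peak intensity by laser scanning cytometry, normalized to DMSO (0%) and 57.5 uM 5-azacytidine (100%).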
A general note: In qHTS, concentration-response curves come from the screen itself.

A short description of test [2]: BET inhibitor-based combinations targeting novel dependencies in MECOM-rearranged (r) AML: SET-2 cell line (AID 2202231). Further: nearly all actives have a fitted effect of over 35% in size.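 On viability: plate controls were DMSO treated cells for no effect and wells without cells for full effect.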 The note with it: SET-2 AML cells viability, CellTiter-Glo luminescence, 48 h; viability: hits give low values, concentration not given here. The method, boiled down: (§1)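 Viability of cells (500 per well) is scored by luminescent CellTiter-Glo at 48 hr post-dosing. Eleven-point titrations are normalized to DMSO and empty controls and reduced to AUC values.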
(Cellular ATP, detected with luciferase, serves as a proxy for viable cell number.)

Test [3] in a line: BET inhibitor-based combinations targeting novel dependencies in MECOM-rearranged (r) AML: MV-4-11 cell line (AID 2202233). Further: nearly all actives have a fitted effect of over 45% in size. The note with it: MV-4-11 AML viability, CellTiter-Glo luminescence, 48 h; series mostly up to 46 µM. The method, boiled down:
(§2)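 Using pin-tool transfer, drugs were added in 11 doses to cells (500/well), incubated 48 hr, and assessed with CellTiter-Glo. Z-AUC is a mean-centring transformation applied separately to each screened line.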

The nature of test [4]: BET inhibitor-based combinations targeting novel dependencies in MECOM-rearranged (r) AML: HNT-34 cell line (AID 2202234). Further: nearly all actives have a fitted effect of over 35% in size. To be noted: HNT-34 AML viability, CellTiter-Glo luminescence, 48 h; series mostly up to 46 µM. Put shortly:
as §2

The nature of test [5]: BET inhibitor-based combinations targeting novel dependencies in MECOM-rearranged (r) AML: UCSD-AML1 cell line (AID 2202235). Further: nearly all actives have a fitted effect of over 40% in size. To be noted: UCSD-AML1 AML cells viability, CellTiter-Glo, 48 h; series mostly up to 46 µM. Put shortly:
as §2

The nature of test [6]: BET inhibitor-based combinations targeting novel dependencies in MECOM-rearranged (r) AML: AML-191 cell line (AID 2202236; further: nearly all actives have a fitted effect of over 35% in size). To be noted: AML-191 viability, CellTiter-Glo luminescence, 48 h; series mostly up to 46 µM. The method, boiled down: as §1
A short description of test [7]: BET inhibitor-based combinations targeting novel dependencies in MECOM-rearranged (r) AML: AML-194 cell line (AID 2202237; further: nearly all actives have a fitted effect of over 40% in size). The note with it: AML-194 (MECOM-r AML) viability, CellTiter-Glo, 48 h; series mostly up to 46 µM. The method, boiled down: as §1
A short description of test [8]: BET inhibitor-based combinations targeting novel dependencies in MECOM-rearranged (r) AML: OCI-AML3 cell line (AID 2202232). Further: nearly all actives have a fitted effect of over 35% in size. The note with it: CellTiter-Glo luminescence, 48 h; Potency: OCI-AML3 viability; series mostly up to 46 µM. The method, boiled down:
as §1

One may read the viability as a read-out of living cells in per cent, often relative to untreated cells.
Potency means the concentration at half of the fitted maximal effect.

Chain of Cellular tumor antigen p53 (Homo sapiens) (P04637 whole entry, looked up): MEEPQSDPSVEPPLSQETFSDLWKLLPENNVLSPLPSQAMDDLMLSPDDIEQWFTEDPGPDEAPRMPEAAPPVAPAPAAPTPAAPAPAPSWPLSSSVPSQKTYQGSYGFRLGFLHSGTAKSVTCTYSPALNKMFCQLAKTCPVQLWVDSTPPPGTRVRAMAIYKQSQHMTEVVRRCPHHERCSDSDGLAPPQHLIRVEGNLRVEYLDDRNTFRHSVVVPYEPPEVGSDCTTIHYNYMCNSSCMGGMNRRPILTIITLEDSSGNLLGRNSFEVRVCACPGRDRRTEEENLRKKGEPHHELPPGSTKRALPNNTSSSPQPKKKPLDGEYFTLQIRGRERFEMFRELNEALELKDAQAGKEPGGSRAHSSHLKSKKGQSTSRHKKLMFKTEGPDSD

As for `CC(C)=CC[C@@H](O)C1=CC(=O)c2c(O)ccc(O)c2C1=O`, the activation in test [1] was 3.62%. For the same compound, the Potency in test [2] was 10.5 µM (active); in test [3], 8.33 µM (active); in test [4], 9.34 µM (active); in test [5], 10.5 µM (active); in test [6], 10.5 µM (active); in test [7], 10.5 µM (active).
With `C[C@]1(c2nc3c(C(N)=O)cccc3[nH]2)CCCN1`, the activation in test [1] was 53.7%. In test [2], the viability was 113%. Moreover, the Potency in test [8] is 8.33 µM (active). The Potency entry in test [6] and in test [7] was “inactive” in each case.
On to `CC(C)(C)NC(=O)[C@H]1CC[C@H]2[C@@H]3CC[C@H]4NC(=O)C=C[C@]4(C)[C@H]3CC[C@]12C`, for which the activation in test [1] was -14.2% and -4.21%. Further, the viability in test [2] was 98.4%. The Potency entry in test [8], in test [5], in test [6] and in test [7] was “inactive” each time.
As for `COc1c(N2C[C@@H]3CCCN[C@H]3C2)c(F)cc2c(=O)c(C(=O)O)cn(C3CC3)c12`, the activation in test [1] was 0.987%. Besides, the Potency in test [2] is 14.8 µM (active). In addition, the Potency entry in test [8], in test [4], in test [6] and in test [7] was “inactive” in each case.
Turning to `O=c1cc(-c2ccccc2)oc2cc(O)cc(O)c12`, the activation in test [1] is 3.3%. For the same compound, the viability in test [2] is 85.1%. Moreover, the Potency was 16.6 µM (active) in test [3] and 23.5 µM (active) in test [4].
Consider `Fc1ccc(Cl)cc1-c1nc(Nc2ccncc2)c2nccnc2n1`, for which, in test [1], the activation was 0.772%. For the same compound, the viability in test [2] was 110%. Further, the Potency entry in test [3], in test [4], in test [5] and in test [6] was “inactive” throughout.
As to `COc1cccc2c1C(=O)c1c(O)c3c(c(O)c1C2=O)C[C@@](O)(C(=O)CO)C[C@@H]3O[C@H]1C[C@H](N)[C@@H](O)[C@H](C)O1`, the activation in test [1] was -26.9%. Moreover, the Potency in test [2] was 1.18 µM (active); in test [3], 0.0372 µM (active); in test [4], 0.263 µM (active); in test [5], 0.132 µM (active); in test [6], 0.372 µM (active); in test [7] it was 0.417 µM (active).
For `O=[N+]([O-])c1cn2c(n1)OC[C@@H](OCc1ccc(OC(F)(F)F)cc1)C2`, the activation in test [1] is 9.64%. Also, the viability in test [2] was 111%. Moreover, the Potency result in test [3], in test [4], in test [5], in test [6] and in test [7] was “inactive” throughout.
Take `CN(C)c1ccc2nc3ccc(=[N+](C)C)cc-3sc2c1`: the Potency in test [1] is 17.4 µM (active); in test [2] it was 5.9 µM (active); in test [3], 2.63 µM (active); in test [4], 7.42 µM (active); in test [5], 9.34 µM (active); in test [6], 2.95 µM (active). In addition, in test [7], the Potency is 4.68 µM (active).
For `Oc1ccc(OCc2ccccc2)cc1`, in test [1], the activation is -16.4% and -11.2%. For the same compound, the viability in test [2] was 81.8%. In test [3], the Potency is 9.34 µM (active).
With `CCC(=O)O[C@]1(C(=O)CCl)[C@@H](C)C[C@H]2[C@@H]3CCC4=CC(=O)C=C[C@]4(C)[C@@]3(F)[C@@H](O)C[C@@]21C`, in test [1], the activation was 6.69% and -0.269%. For the same compound, in test [2], the viability was 97.3%. The Potency in test [3] is 20.9 µM (active).
Turning to `COc1cc(C(C)C)c(Oc2cnc(NC(CO)CO)nc2N)cc1I`, the activation in test [1] is -13.5%. Also, the viability in test [2] is 99.2%. Moreover, the Potency result in test [8], in test [5], in test [6] and in test [7] was “inactive” throughout.
As to `Cn1nnc2c(C(N)=O)ncn2c1=O`, in test [1], the activation is 0% and 2.62%. Besides, the viability in test [2] was 102%. Also, the Potency result in test [3] and in test [4] was “inactive” in each case.
As for `O=[N+]([O-])c1ccc(Nc2ccccc2-c2ccccc2)c2nonc12`, the Potency in test [1] was 9.68 µM (active); in test [2], 20.9 µM (active); in test [3], 26.3 µM (active); in test [4] it was 23.5 µM (active); in test [6] it was 20.9 µM (active).
`O=C(O)c1ccc(-c2c[nH]c3ncc(-c4ccccc4)cc23)cc1C1CCCC1`: the activation in test [1] was -17.5%. The viability in test [2] is 89.8%. In addition, the Potency in test [3] is 2.95 µM (active). In addition, in test [5], the Potency result is “inactive”.
Regarding `CC[C@@H](C)[C@H](NC(=O)[C@H](CC1CCCCC1)NC(=O)c1ccno1)C(=O)N1CCC2(CCc3ccccc32)CC1`, the activation in test [1] is 0.928% and 1.43%. Besides, the viability in test [2] was 50.5%. For the same compound, the Potency entry in test [3], in test [5] and in test [7] was “inactive” in each case.
